# Beta2AR agonist: beta2AR agonists driving receptor internalization, primary screen, cell-based, FAP fluorogen, flow cytometry; Beta-2 adrenergic receptor (Homo sapiens), P07550; Am2.2-beta2AR cells; response, % (no concentration beside the values); 0.43% of 340,000 active;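 active means response above a set limit, near 3 SD of response in nonfluorescent compounds, cut at about 42% in these data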
# Target sequence (P07550 whole entry, looked up): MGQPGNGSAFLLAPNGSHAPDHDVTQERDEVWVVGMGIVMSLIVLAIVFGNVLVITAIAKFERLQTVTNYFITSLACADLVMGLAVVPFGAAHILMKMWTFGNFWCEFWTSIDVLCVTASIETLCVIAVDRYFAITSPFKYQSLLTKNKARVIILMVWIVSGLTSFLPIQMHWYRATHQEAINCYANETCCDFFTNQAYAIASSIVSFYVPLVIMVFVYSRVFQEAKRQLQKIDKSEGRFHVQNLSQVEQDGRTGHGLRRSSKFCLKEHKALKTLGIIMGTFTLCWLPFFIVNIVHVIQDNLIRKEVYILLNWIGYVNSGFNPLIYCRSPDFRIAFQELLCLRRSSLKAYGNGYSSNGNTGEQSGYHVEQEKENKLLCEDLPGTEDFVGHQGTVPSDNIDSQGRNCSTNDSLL
# m5-HT2A agonist: mouse Htr2a agonists via beta-arrestin recruitment, primary screen, cell-based, luminescence. 0.66% of 360,000 active. activation, % at 7.6 µM. CHO-K1 mHTR2A beta-arrestin complementation; percent of 30 µM serotonin response;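 active means activation above a run cutoff, the mean activation of all tested compounds plus 3 SD, cut at about 14% in these data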
# Exocytosis inh: LAMP-1 surface exposure blockers, TALL-104 cells – cell-based, flow cytometry, MLPCN library, primary screen; TALL-104 LAMP-1 surface exposure; cells stimulated with thapsigargin and PMA; AID 651702, 2012; inhibition, % at 10 µM; 0.66% of 360,000 active;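 active means inhibition above about 55%, limit read from the data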
# ABHD5-PLIN5 inh: ABHD5-PLIN5 interaction inhibitors, primary screen, cell lysate, split luciferase complementation, luminescence; 0.78% of 360,000 active; inhibition, % at 4 µM; Perilipin-5 (Homo sapiens) + 1-acylglycerol-3-phosphate O-acyltransferase ABHD5 (Homo …; Split G. princeps luciferase complementation, 4 h;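 active means inhibition above the mean inhibition across every tested compound plus 3 SD, cut at about 22% in these data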
# NTR1 agonist: agonists of human NTR1, primary screen, imaging, U2OS cells, beta-arrestin-GFP, high content. 0.17% of 330,000 active. activation, % at 20 µM. NTR1-U2OS beta-arrestin-GFP spot imaging, agonist mode. Neurotensin receptor type 1 (Homo sapiens), P30989;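 active means activation at or above 40% of the spot to cytoplasm intensity ratio, with at least 20 cells analyzed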
# ABHD5 PLIN5 conf: ABHD5-PLIN5 interaction inhibitors, confirmation, biochemical, luminescence; shares compounds with ABHD5-PLIN5 inh; inhibition, % at 4 µM; 67% of 2,200 active; in the data active means inhibition above about 23%
# HNF4 counter: HNF4 dimerization inhibitors, counter-screen for ABHD5-PLIN5 interaction inhibitor project, biochemical, split-luciferase complementation, luminescence | shares compounds with ABHD5-PLIN5 inh | 77% of 2,200 active | inhibition, % at 4 µM | AID 651674, 2012;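 active means mean inhibition across replicate wells exceeding the computed hit threshold, cut at about 13% in these data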;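 further: light from luciferase halves that rejoin when HNF4 fusion proteins dimerize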
# Numbers stand for hits; - = inactive; . = no result given. Shown are actives, neighbours in structure and some others; about 2.3% of the full set was active somewhere.
SMILES,Beta2AR agonist,m5-HT2A agonist,Exocytosis inh,ABHD5-PLIN5 inh,NTR1 agonist,ABHD5 PLIN5 conf,HNF4 counter
CCc1c(C2(O)CCCCC2)[nH]c2cc(C(F)(F)F)ccc12,-,-,-,-,-,.,.
O=C1/C(=C\c2ccco2)CCC/C1=C\c1ccco1,-,-,-,49,-,56,82
Cc1ccc(NC=C(S(=O)(=O)c2ccccc2)S(=O)(=O)c2ccccc2)c(C)c1,-,-,-,-,-,.,.
COC(=O)c1ccc(S(=O)(=O)NCc2ccccn2)n1C,-,-,-,-,-,.,.
O=C(/C=C/c1cccc([N+](=O)[O-])c1)c1ccco1,-,-,-,71,-,97,97
O=C1C(Cl)=C(NC(=O)c2ccccc2)C(=O)C(Cl)=C1NC(=O)c1ccccc1,56,-,-,71,-,103,110
Cc1ccc2nc(/C(C#N)=C\c3ccc(N4CCOCC4)o3)[nH]c2c1,-,-,-,24,-,31,44
CCn1c(COc2ccc3c(c2)OCO3)nnc1SCC(=O)c1ccc(Cl)cc1,-,-,-,-,-,.,.
CC1(C)c2ccccc2N2CC(=O)NC21/C=C/c1ccco1 (stereo not drawn),-,-,-,26.9,-,-,21.3
CCNC(=O)C1(C)CCN(Cc2ccccc2-c2ccccc2)C1 (stereo not drawn),.,-,-,-,.,.,.
O=C(/C=C/c1ccccc1)COC(=O)c1ccccc1,-,-,-,59,.,80,92
CCOC(=O)CSc1nnc(NCC(=O)OC)c(=O)[nH]1,-,-,-,25.9,-,41.5,79.5
Cc1ccc(-n2c(=O)cc(N3CC(C)OC(C)C3)[nH]c2=O)cc1 (stereo not drawn),-,-,-,-,-,.,.
O=C(CNC(=O)c1cccs1)N/N=C/c1c(F)cccc1Cl,-,-,-,-,-,.,.
Cc1cccc(/C=C/C(=O)c2ccc([N+](=O)[O-])o2)c1,87,-,-,77,-,104,108
CC(=O)c1ccc(S(=O)(=O)N2CCC3(CC2)CC(=O)c2ccccc2O3)cc1,-,-,-,-,-,.,.
CC(=O)Nc1ccc(S(=O)(=O)Oc2cccc(/C=C3\SC(N)=NC3=O)c2)cc1,-,-,-,28,-,35,22
Cn1nnc(NC(=S)NC(=O)/C=C/c2ccco2)n1,-,-,-,24,-,-,-
COc1ccc(Oc2ccc(/C=C/C(=O)c3ccc(O)cc3)cc2[N+](=O)[O-])cc1,-,-,-,28,-,80,65
CCCn1c(=NC(=O)c2ccco2)c(C(=O)OCC)cc2c(=O)n3ccccc3nc21,-,-,-,41,-,-,27
COc1ccc(/C=C/C(=O)c2ccc(C(=O)/C=C/c3ccc(OC)c(OC)c3)cc2)cc1OC,-,-,-,55,-,98,91
Cc1cc(Br)cn2c(Cc3ccsc3)c(-c3cccc(Cl)c3)nc12,.,-,-,-,.,.,.
COc1ccc(/C=C/C(=O)c2ccccc2)cc1Cn1nnc2ccccc21,-,-,-,31,-,73,66
Cc1cc(NC(=S)N(CCN2CCCCC2)Cc2ccco2)ccc1Cl,-,-,-,-,-,.,.
C#CCOCCOCCOCCNc1nc(N2CCN(C(=O)CCCCCCCCCCNC(=O)[C@H]([C@@H](C)CC)n3cc(CCCCCN)nn3)CC2)nc(N2CCN(C(=O)CCCCCCCCCCNC(=O)[C@H](CCCCN)n3cc(CCCC(=O)O)nn3)CC2)n1,-,-,-,39,-,-,-
CCOC(=O)[C@]12CCCC=C1N(CCC1=CCCCC1)C(=O)[C@H](CC(=O)NCCCN1CCCC1=O)C2,.,-,-,-,.,.,.
CN1CCN(C2Cc3cc(F)ccc3Sc3ccc(Cl)cc32)CC1 (stereo not drawn),-,-,-,-,-,.,.
